Bioassay records from PubChem.
COUP-TFII inh – NR2F2 (human) inhibition, primary screen; AID 686940; P24468; inhibition, % at 8.6 µM; HEK293T NGFI-A luciferase reporter, luminescence; 0.7% of 370,000 active;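 active means inhibition above a per-plate cutoff, mean inhibition of test wells between control levels plus 3 SD, cut at about 38% in these data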;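 further: cells cotransfected with COUP-TFII expression vector driving the NGFI-A reporter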
NCOA1 inh – human NCOA1 inhibition; HEK293 GAL4-SRC1 luciferase reporter, luminescence; inhibition, % at 3.6 µM; 0.12% of 360,000 active;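 active means inhibition above the campaign mean plus 3 SD, with each screening campaign given its own cutoff, cut at about 60% in these data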
SRC2 inh – inhibits human steroid receptor coactivator 2 | Q15596 | HEK293 GAL4-SRC2 luciferase reporter, luminescence | inhibition, % at 9 µM | 0.17% of 370,000 active | AID 651957;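 active means inhibition above the mean inhibition of all tested compounds plus 3 SD, set per campaign, cut at about 52% in these data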
SRC3 inh – human NCOA3 inhibition; Q9Y6Q9; HEK293 GAL4-SRC3 luciferase reporter, luminescence; inhibition, % at 3.6 µM; 0.17% of 360,000 active; AID 588352;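 active means inhibition above a per-campaign cutoff, the mean of all compounds plus 3 SD, cut at about 60% in these data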;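 further: higher means less SRC3-driven luciferase light from the GAL4 reporter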
LRH-1 inv ag – inverse agonists of human LRH-1 (NR5A2). O00482. HEK293T StAR-luciferase reporter, LRH-1 transfected, 24 h. inhibition, % at 3.6 µM. 0.13% of 360,000 active;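 active means inhibition above the mean inhibition of all tested compounds plus 3 SD, cut at about 73% in these data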
VP16 Luc counter – counter-screen for COUP-TFII antagonists: inhibitors of VP16; shares compounds with COUP-TFII inh; HEK293 Gal4-VP16 luciferase reporter, luminescence; inhibition, % at 8.5 µM; 25% of 2,500 active; AID 687007; in the data active means inhibition above about 13%
NR2F2 inh conf – confirmation of human COUP-TFII (NR2F2) inhibitors; shares compounds with COUP-TFII inh; HEK293 NGFI-A luciferase reporter, luminescence; inhibition, % at 8.5 µM; 45% of 2,500 active;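 active means mean inhibition over three repeats above a set limit taken from the earlier primary screen, cut at about 38% in these data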
Hits are given with their value; – = inactive; · = not tested or not shown. Shown are actives, neighbours in structure and some others; about 0.81% of the full set was active somewhere.

SMILES	COUP-TFII inh	NCOA1 inh	SRC2 inh	SRC3 inh	LRH-1 inv ag	VP16 Luc counter	NR2F2 inh conf
Cc1c(/C(O)=C2/C(=O)C(=O)N(Cc3cccnc3)C2c2cccs2)cnn1-c1ccccc1 (stereo not drawn)	–	–	–	–	–	·	·
Cc1c(/C(O)=C2/C(=O)C(=O)N(CCN3CCOCC3)C2c2ccco2)cnn1-c1ccccc1 (stereo not drawn)	60.0	–	–	–	–	–	45.8
CC(C)OC(=O)CCCCCN1C(=O)CSC1=S	–	–	–	–	–	·	·
O=c1c2ccccc2nc(N/N=C/c2ccc(O)cc2)n1O	–	–	–	–	–	·	·
COc1ccc(NC(=O)C(Cl)=C(Cl)Cl)cn1	–	–	–	–	–	·	·
Cc1nc(CN(C)C(=O)c2cc(COc3ccc4ncccc4c3)on2)cs1	57.7	–	–	–	–	–	51.6
COc1ccc(C=C2CS(=O)(=O)CC(=Cc3ccc(OC)cc3)C2=O)cc1	71	–	–	–	–	47	65
CCc1ccccc1N(CC(=O)N1CCc2ccccc2C1)S(C)(=O)=O	–	–	–	–	–	·	·
COc1ccc(-c2cn[nH]c2-c2ccc(OCc3ccc([N+](=O)[O-])cc3)cc2O)cc1OC	38	–	–	–	–	–	–
CN=c1scc(-c2ccccc2F)n1/N=C/c1ccc[nH]1	106	92	91	92	91	86	107
Cn1nc(C(C)(C)C)cc1C(=O)NCc1ccc(N2CCCC2=O)cc1	69	–	–	–	–	–	52
Cc1ccc(CN2C(=O)CSCC2(C)C(=O)NCc2ccccc2)cc1 (stereo not drawn)	–	·	–	·	–	·	·
COc1ccccc1-c1cc2nc(-c3ccccc3)cc(N3CCN(C(=O)c4ccco4)CC3)n2n1	94	–	–	–	–	–	76
Cc1ccc(C(=O)C[n+]2ccc3ccccc3c2)cc1	–	–	–	–	–	·	·
COc1ccc(CCC(=O)Nc2ccc(OC)c(S(=O)(=O)N3CCCCC3)c2)cc1OC	–	–	–	–	–	·	·
CNc1nc2c(c(=O)n(C)c(=O)n2C)n1CCCc1ccccc1	–	–	–	–	–	·	·
Nc1c(C(=O)N/N=C/c2ccc(Cl)cc2)cnn1-c1ccccc1	–	–	–	–	–	·	·
CCC(C(=O)OCC(=O)N(CCOC)c1c(N)n(Cc2ccccc2)c(=O)[nH]c1=O)c1ccccc1 (stereo not drawn)	–	–	–	–	–	·	·
Cc1nnc(NC(=O)CSc2nc3ccccc3o2)s1	–	–	–	–	–	·	·
COc1ccc(S(=O)(=O)N2CCN(C(=O)CCc3c[nH]c4ccccc34)CC2)cc1	–	–	–	–	–	·	·
O=S(=O)(Nc1nc2ccccc2nc1N1CCN(c2ccccc2F)CC1)c1ccc(Cl)cc1	–	–	–	–	–	·	·
COc1ccc2ccccc2c1/C=N/NC(=O)c1cccc(Br)c1	–	–	–	–	–	·	·
Cc1c(C=O)c2ccccc2n1CCOc1ccccc1F	45	–	–	–	–	–	–
CCCCN1C=CC(=C2C(=O)c3ccccc3C2=O)C=C1	80	–	76	–	–	67	67
COc1cccc(OCc2cc(C(=O)N(Cc3nccn3C)C(C)C)no2)c1	–	–	–	–	–	·	·
SMILES	COUP-TFII inh	NCOA1 inh	SRC2 inh	SRC3 inh	LRH-1 inv ag	VP16 Luc counter	NR2F2 inh conf
COc1ccc(CC(=O)Nc2cccc(-c3nnc(-c4cccc(C)c4)o3)c2)cc1OC	53.3	–	–	–	–	–	–
Cc1ccc(NC(=O)CCN2CCN(CCO)CC2)cc1	–	–	–	–	–	·	·
CSc1ccc(C(=O)C2CCCN(C(=O)CCc3c(C)nn(C)c3C)C2)cc1 (stereo not drawn)	58	–	–	–	–	–	–
Cn1c(=O)cc(OCCCC(=O)Nc2cc(-c3cn[nH]c3)ccn2)c2ccccc21	55	·	·	·	·	35	–
Cc1ccccc1C(=O)N1CCN(c2ccc(NC(=O)CSc3ccc(Cl)cc3)cc2)CC1	54	–	–	–	–	–	57
CCOc1ccc(-n2c(-c3ccccc3)c[n+]3c2CCCCC3)cc1	66.9	–	–	–	–	–	48.7
COc1ccc(CCNC(=O)C(=O)NCC2OCCN2S(=O)(=O)c2ccc(Cl)cc2)cc1OC (stereo not drawn)	42.4	–	–	–	–	–	–
CNc1nc2c(c(=O)n(C)c(=O)n2C)n1Cc1ccccc1	41	–	–	–	–	–	–
CC(C)N1CCc2c(sc(NC(=O)c3cc(-c4cccs4)nc4ccccc34)c2C(N)=O)C1	·	–	·	–	–	·	·
CCOc1ccc(CN(C)C(=O)CCc2ccc(S(=O)(=O)N3CCCCCC3)cc2)cc1	41.4	–	–	–	–	–	–
Fc1ccc2[nH]c3c(N4CCc5ccccc5C4)ncnc3c2c1	74	–	–	–	–	–	70
COC(=O)C(C)Oc1ccc(Cl)c(CN2OCC(C)(C)C2=O)c1 (stereo not drawn)	–	–	–	–	–	·	·
COc1ccc(S(=O)(=O)Nc2ccc3c(c2)OCO3)cc1OC	–	–	–	–	–	·	·
Cc1c(CC(=O)NCCCC(=O)O)c(=O)oc2cc3c(cc12)CCC(C)(C)O3	51	–	75	–	–	61	–
COC(=O)[C@H](CC1(c2cn(S(=O)(=O)CC[Si](C)(C)C)c3ccccc23)C(=O)Nc2ccccc21)NC(=O)OC(C)(C)C (stereo partly drawn)	–	·	·	·	·	·	·
C=CCN=c1scc(-c2ccc(F)cc2)n1/N=C/c1ccccn1	–	–	–	–	–	·	·
CN(C)c1ccc(/C=C2\CCC/C(=C\c3ccccc3)C2=O)cc1	–	–	–	–	–	·	·
CC(=O)c1ccc(N2CCN(C(=O)/C=C/c3ccc(S(=O)(=O)NCc4ccco4)cc3)CC2)cc1	54	–	–	–	–	–	–
CN(C)CCCN1CC(=O)N2CCc3ccc(Br)cc3C2CC1=O (stereo not drawn)	–	·	–	·	·	·	·
CC1(C)CC(=O)C2=C(C1)OC(N)=C(C#N)C2Cc1ccccc1 (stereo not drawn)	–	–	–	–	–	·	·
COc1ccc(C(=O)NCC(=O)OCc2ccc(F)cc2Cl)cc1OC	–	–	–	–	–	·	·
O=C(N[C@H](C(=O)N1CCC[C@H]1C(=O)NCc1ccccc1)c1ccccc1)c1ccc(Cl)cc1Cl	–	·	–	·	·	·	·
CCOc1cc(/C=C2\CN(C)C/C(=C\c3ccc(O)c(OCC)c3)C2=O)ccc1O	78	–	–	–	–	57	82
Cc1c(CCC(=O)N[C@@H](C)C(=O)O)c(=O)oc2cc3oc4c(c3cc12)CCCC4	46.8	–	67.1	–	–	32.6	–
Cc1nonc1OCCNCc1c(C(=O)N2CCCCCCC2)nc2ccc(Cl)cn12	–	–	–	–	–	·	·
CC(C)Nc1ccc(Nc2ccnc3cc4ccccc4cc23)cc1	–	–	–	–	–	·	·
